# Experimental data: PubChem BioAssay (NCATS)
# Inconclusive results are not listed. A call without a number means that no potency is given here. Activity calls are given as the source filed them. Calls come from the whole dose curve; as a rule, active = well fitted curve in the direction sought with a large enough effect; inconclusive = small, poorly fitted or top-dose-only effect, or another doubt; inactive = no such curve, though single readings can be large; an effect the other way counts as inactive or inconclusive.
# Columns and labels:
# [1] = target: Calcium and integrin-binding protein 1 (Homo sapiens) (UniProt Q99828); experiment: Primary qHTS for Identification of Calcium Integrin Binding Protein 1 (CIB1) Competitor (AID 1508620);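 note: GST tagged CIB1 binding a fluorescein labelled alphaIIb integrin peptide tracer; top concentration of the series differs between compounds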
# Summary of the method: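 Fluorescence polarization competition: GST-tagged CIB1 (1 uM final) preincubated with compound 15 min at room temperature, then FITC-labelled alphaIIb peptide (100 nM final) added. After 15 min at room temperature, polarization read at Ex 480/Em 540.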
# [2] = Primary qHTS for inhibitors of nuclear receptor binding SET domain protein 2 (NSD2) in an isogenic RCH-ACV NSD2 p.E1099K mutant (9B) (AID 1645876); note: nearly all actives have a fitted effect of over 70% in size; note: potency is the fitted concentration of half-maximal effect
# [3] = Primary qHTS for inhibitors of nuclear receptor binding SET domain protein 2 (NSD2) in an RCH-ACV wild type WT cells (2C) (AID 1645877); note: nearly all actives have a fitted effect of over 70% in size; note: potency is the fitted concentration of half-maximal effect
# Calcium and integrin-binding protein 1 (Homo sapiens), sequence (Q99828 whole entry, looked up): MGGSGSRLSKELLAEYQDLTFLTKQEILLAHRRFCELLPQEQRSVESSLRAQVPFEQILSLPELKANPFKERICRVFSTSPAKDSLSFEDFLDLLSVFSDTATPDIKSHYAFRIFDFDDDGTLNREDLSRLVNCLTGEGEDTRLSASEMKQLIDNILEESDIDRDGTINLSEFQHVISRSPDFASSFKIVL
Structure (SMILES),Potency [1],Potency [2],Potency [3],"activity change, negative = viability loss [2]","activity change, negative = cell killing [3]"
CC[C@H]1CN2CC[C@H]1C[C@H]2[C@H](O)c1ccnc2ccc(OC)cc12,inactive,inactive,,,
C=CC(C)(C)c1[nH]c2cccc3c2c1C[C@@H]1[C@@H]3[C@@H](OC(C)=O)[C@H](C)CN1C,inactive,inactive,inactive,,
COc1cc(C(=O)O[C@H]2[C@@H]3C=CO[C@@H](O[C@@H]4O[C@H](CO)[C@@H](O)[C@H](O)[C@H]4O)[C@@H]3[C@@]3(CO)O[C@@H]23)ccc1O,inactive,inactive,inactive,,
CN1C(=O)N(c2ccc(C#N)c(C(F)(F)F)c2)C(=O)[C@]1(CO)c1ccccc1,inactive,inactive,inactive,,
C/C=C(\C)C(=O)OC1CC2C(CC=C3CC(OC4CC(OC)C(OC5CC(OC)C(OC6OC(C)C(OC7OC(CO)C(O)C(O)C7O)C(OC)C6O)C(C)O5)C(C)O4)CCC32C)C2(O)CCC(C(C)=O)C12C (stereo unspecified),inactive,,,-7.24% [at 9.23 µM] (inactive),-1.79% [at 9.23 µM] (inactive)
C=C[C@H]1CN2CC[C@H]1C[C@@H]2[C@@H](O)c1ccnc2ccccc12,inactive,inactive,inactive,,
COC1C(O)C(OC2CCC3(C=O)C(CCC4C3CCC3(C)C(C5=CC(=O)OC5)CCC43O)C2)OC(C)C1OC1OC(CO)C(O)C(O)C1O (stereo unspecified),inactive,171 nM (active),342 nM (active),,
COC1=CC(=O)O[C@@H](/C=C/c2ccccc2)C1,inactive,inactive,inactive,,
N#CC(OC1OC(COC2OC(CO)C(O)C(O)C2O)C(O)C(O)C1O)c1ccccc1 (stereo unspecified),inactive,inactive,inactive,,
